According to PubChem BioAssay (Tox21):
Results filed as inconclusive are left out. Active and inactive are the calls of the source. Unless noted, calls follow the shape of the dose curve; as a rule, active = well fitted curve in the direction sought with a large enough effect in the repeat runs; inconclusive = weak or mixed curves; inactive = no such curve, though single readings can be large; an effect the other way counts as inactive or inconclusive.

Key:
[1] = qHTS assay for small molecules that induce genotoxicity in human embryonic kidney cells expressing luciferase-tagged ATAD5 (AID 651632); also: nearly all actives have a fitted effect of over 15% in size
Procedure, shortened: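 Genotoxicity read-out via ATAD5-luciferase: HEK293T cells, 16 hr compound incubation at 37C, Amplite detection.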

[2] = qHTS assay for small molecules that induce genotoxicity in human embryonic kidney cells expressing luciferase-tagged ATAD5 - cell viability (AID 651634; calls by dose curve; also: nearly all actives have a fitted effect of over 25% in size)
Procedure, shortened: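 Live-cell protease activity (CellTiter-Fluor, fluorescence) indicates viability. HEK293T cells with luciferase-tagged ATAD5; 15.5 hr compound treatment at 37C.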

[3] = qHTS assay for small molecule disruptors of the mitochondrial membrane potential - cell viability (AID 720634; calls by dose curve;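 also: human HepG2 liver cancer cells; series mostly up to about 83 µM; nearly all actives have a fitted effect of over 20% in size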)
Procedure, shortened: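 Human hepatoma HepG2 cells were treated for 1 hr with test chemicals, then given m-MPI dye and CellTiter-Glo. Cell viability reflects luminescence proportional to cellular ATP.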

[4] = qHTS assay for small molecule disruptors of the mitochondrial membrane potential (AID 720635)
Procedure, shortened: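 Mitochondrial membrane potential tracked with Mito-MPS dye, red aggregates (ex 540/em 590 nm) against green monomers (ex 490/em 535 nm). Compound treatment 1 hr at 37C, dye 30 min in HepG2.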

[5] = qHTS assay to test for compound auto fluorescence at 590 nm (red) in HepG2 cells (AID 720674)
Procedure, shortened: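 Red autofluorescence (Ex/Em 540/590 nm, Rose Bengal sodium equivalents) was measured in HepG2 cells, 2,000 per well in MEM plus 10% FBS, plated overnight at 37 C. Readings were taken 1 hr after adding 23 nL compound or DMSO, at 37 C and 5% CO2.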

[6] = qHTS assay to test for compound auto fluorescence at 535 nm (green) in HepG2 cells (AID 720675)
[7] = qHTS assay to test for compound auto fluorescence at 460 nm (blue) in HEK293 cells (AID 720678)
Procedure, shortened: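 Triamterene serves as the blue fluorophore standard. Compound signal at 405/460 nm is read in HEK293 wells (2,000 cells, 10% dialyzed FBS) after overnight treatment at 37C.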

[8] = qHTS assay to test for compound auto fluorescence at 535 nm (green) in HEK293 cells (AID 720680)
[9] = qHTS assay to test for compound auto fluorescence at 460 nm (blue) in HEK293 cell free culture (AID 720681)
Procedure, shortened: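 Blue fluorescence (Ex 405/Em 460 nm, triamterene-equivalent) was read immediately after pin transfer of compound or DMSO into medium (DMEM, 10% FBS) without cells.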

[10] = qHTS assay to test for compound auto fluorescence at 535 nm (green) in HEK293 cell free culture (AID 720682)
Procedure, shortened: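 DMEM + 10% FBS, cell-free; cpd or DMSO pinned in; Ex485/Em535 read; output as fluorescein-equivalent signal.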

[11] = qHTS assay to test for compound auto fluorescence at 590 nm (red) in HEK293 cell free culture (AID 720683)
Procedure, shortened: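 Red-channel autofluorescence of compounds in culture medium (DMEM, 10% FBS), no cells, measured at 540/590 nm. Rose Bengal sodium is the reference fluorophore for equivalence.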

[12] = qHTS assay to test for compound auto fluorescence at 590 nm (red) in HepG2 cell free culture (AID 720684)
Procedure, shortened: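 Steps: dispense MEM/10% FBS medium, no cells; pin compound or DMSO vehicle; read red channel, Ex/Em 540/590 nm. Output given as Rose Bengal sodium equivalents.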

[13] = qHTS assay to test for compound auto fluorescence at 460 nm (blue) in HepG2 cell free culture (AID 720685)
Procedure, shortened: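 Compound (23 nL) or DMSO pinned into cell-free MEM with 10% FBS; blue fluorescence read at 405/460 nm excitation/emission, expressed as auto-fluorescence equivalency to triamterene.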

[14] = qHTS assay to test for compound auto fluorescence at 535 nm (green) in HepG2 cell free culture (AID 720686)
[15] = qHTS assay to test for compound auto fluorescence at 460 nm (blue) in HepG2 cells (AID 720687)
Procedure, shortened: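 Blue-channel autofluorescence (Ex/Em 405/460 nm, triamterene-equivalent) was measured after 1 hr compound exposure at 37 C, 5% CO2. Cells were HepG2, plated overnight at 37 C in MEM plus 10% FBS.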

[16] = qHTS assay for small molecule agonists of the p53 signaling pathway - cell viability (AID 651633; calls by dose curve;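 also: p53RE-bla HCT reporter cells with a stable beta-lactamase p53 reporter; series mostly up to about 83 µM; nearly all actives have a fitted effect of over 30% in size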)
Procedure, shortened: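 Viability counter-read: CellTiter-Glo luminescence (30 min, room temperature) in the same p53RE-bla plates. These plates had been exposed to compounds for 16 h at 37 C.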

[17] = qHTS assay to test for compound auto fluorescence at 590 nm (red) in HEK293 cells (AID 720679)
Procedure, shortened: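 We plated HEK293 cells in 10% dialyzed FBS medium, let them adhere for 4-5 hr, then added 23 nL compound. Overnight at 37C and 5% CO2 preceded fluorescence measurement at 540/590nm.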

[18] = biological target: Glucocorticoid receptor (Homo sapiens) (UniProt P04150); assay: qHTS assay to identify small molecule agonists of the glucocorticoid receptor (GR) signaling pathway (AID 720691; active = well fitted activation curve with a large enough effect in the signal ratio in the repeat runs, not every such curve was filed as active; the % refers to the signal ratio)
Sequence of Glucocorticoid receptor (Homo sapiens) (P04150 whole entry, looked up): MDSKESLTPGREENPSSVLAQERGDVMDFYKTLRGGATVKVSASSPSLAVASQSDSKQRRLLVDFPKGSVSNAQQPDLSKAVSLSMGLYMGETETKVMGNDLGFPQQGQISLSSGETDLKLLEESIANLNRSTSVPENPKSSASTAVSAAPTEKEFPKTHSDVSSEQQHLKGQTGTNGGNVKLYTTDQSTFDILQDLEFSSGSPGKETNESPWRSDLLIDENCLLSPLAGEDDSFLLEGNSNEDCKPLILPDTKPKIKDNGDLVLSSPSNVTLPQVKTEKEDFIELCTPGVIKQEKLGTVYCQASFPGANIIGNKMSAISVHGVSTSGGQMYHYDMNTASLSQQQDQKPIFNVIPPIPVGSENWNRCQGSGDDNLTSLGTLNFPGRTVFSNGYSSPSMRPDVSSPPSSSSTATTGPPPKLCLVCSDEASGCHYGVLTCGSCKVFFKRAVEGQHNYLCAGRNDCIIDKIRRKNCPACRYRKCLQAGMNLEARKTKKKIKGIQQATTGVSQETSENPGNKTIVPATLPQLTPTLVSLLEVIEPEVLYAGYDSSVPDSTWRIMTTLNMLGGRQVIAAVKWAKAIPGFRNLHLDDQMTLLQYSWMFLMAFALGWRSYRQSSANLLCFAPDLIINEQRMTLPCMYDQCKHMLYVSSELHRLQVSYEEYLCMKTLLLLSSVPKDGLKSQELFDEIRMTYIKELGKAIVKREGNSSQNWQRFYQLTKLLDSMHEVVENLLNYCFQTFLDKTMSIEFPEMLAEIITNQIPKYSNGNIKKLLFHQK
Procedure, shortened: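 Beta-lactamase reporter activity, read as fluorescence intensity, was measured in GR-bla HeLa cells exposed to compounds for 18 h at 37 C and then loaded with LiveBLAzer B/G FRET substrate for 2 h at room temperature.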

[19] = biological target: Glucocorticoid receptor (Homo sapiens) (UniProt P04150); assay: qHTS assay to identify small molecule antagonists of the glucocorticoid receptor (GR) signaling pathway (AID 720692; active = well fitted inhibition curve with a large enough effect in the signal ratio in the repeat runs, not every such curve was filed as active; the % refers to the signal ratio)
Procedure, shortened: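 Fluorescence from cleaved LiveBLAzer B/G FRET substrate reports GRE-driven beta-lactamase in HeLa cells; compounds are tested against 5 nM dexamethasone (final) over 18 h at 37 C, substrate incubation 2 h at room temperature.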
% is scaled to controls: 0 for no effect and ±100 for the full control effect.

CCOCCn1c(N2CCCN(C)CC2)nc2ccccc21
inactive: Potency [1] | Potency [2] | Potency [3] | Potency [4] | outcome [5] | outcome [6] | Potency [7] | outcome [8] | Potency [9] | outcome [10] | outcome [11] | outcome [12] | outcome [13] | outcome [14] | outcome [15]

CC/C=C\CCO
inactive: Potency [16] | Potency [2] | Potency [3] | outcome [5] | outcome [6] | Potency [7] | outcome [17] | outcome [8] | Potency [9] | outcome [10] | outcome [11] | outcome [12] | outcome [13] | outcome [14] | outcome [15] | Potency [18] | Potency [19]

SCCOCCOCCS
inactive: Potency [1] | Potency [2] | Potency [3] | outcome [5] | outcome [6] | Potency [7] | outcome [17] | outcome [8] | Potency [9] | outcome [10] | outcome [11] | outcome [12] | outcome [13] | outcome [14] | outcome [15] | Potency [18] | Potency [19]

CCOc1ccc2c(c1)C(C)CC(C)(C)N2 (centres undefined)
inactive: Potency [1] | Potency [2] | Potency [3] | outcome [5] | outcome [6] | Potency [7] | outcome [8] | Potency [9] | outcome [10] | outcome [12] | outcome [14] | outcome [15] | Potency [18] | Potency [19]

CC(COc1ccccc1)NC(C)C(O)c1ccc(O)cc1 (centres undefined)
inactive: Potency [1] | Potency [2] | Potency [3] | Potency [4] | fluorescence, relative to Rose Bengal [5] -0.283% [at 18.6 µM] | fluorescence, % of fluorescein control [6] -0.086% [at 18.6 µM] | fluorescence, % of triamterene [7] -0.0294% [at 18.6 µM] | fluorescence, % of fluorescent control [17] -0.22% [at 18.6 µM] | fluorescence, % of fluorescein [8] 0.0104% [at 18.6 µM] | fluorescence, % of fluorescent control [9] 0.128% [at 18.6 µM] | activity change [10] -0.0013% [at 18.6 µM] | fluorescence, % of fluorescent control [11] 0.208% [at 18.6 µM] | fluorescence, % of Rose Bengal [12] -0.0388% [at 18.6 µM] | fluorescence, % of fluorescein control [14] 0.0107% [at 18.6 µM] | fluorescence, % of fluorescent control [15] 0.0066% [at 18.6 µM] | Potency [18] | Potency [19]

Clc1cccc(C(c2ccc3nc[nH]c3c2)n2ccnc2)c1 (centres undefined)
inactive: Potency [16] | Potency [2] | outcome [5] | outcome [6] | Potency [7] | outcome [17] | outcome [8] | Potency [9] | outcome [10] | outcome [11] | outcome [13] | outcome [14] | outcome [15] | Potency [18]

O=C(NC1CCN(CCc2c[nH]c3ccccc23)CC1)c1ccccc1
inactive: Potency [1] | Potency [2] | Potency [3] | outcome [5] | outcome [6] | Potency [7] | outcome [17] | outcome [8] | outcome [10] | outcome [11] | outcome [12] | outcome [13] | outcome [14] | outcome [15]

CCCCCCCCCCCCSCCOCCO
inactive: Potency [1] | Potency [2] | Potency [3] | outcome [5] | outcome [6] | Potency [7] | outcome [17] | outcome [8] | Potency [9] | outcome [10] | outcome [11] | outcome [12] | outcome [14] | outcome [15] | Potency [18] | Potency [19]
